From PubChem BioAssay (Tox21)
Where “and” joins values, the source holds several entries; their conditions need not be identical. Equal values may be shown once. Records with an inconclusive call do not appear. A call without a number means that no potency is given here. Some structures have more than one record in an assay (separate samples or runs), and their calls can disagree. Calls of active or inactive are those of the source. Unless noted, calls come from the whole dose curve; as a rule, active = well fitted curve in the direction sought with a large enough effect in the repeat runs; inconclusive = weak or mixed curves; inactive = no such curve, though single readings can be large; an effect the other way counts as inactive or inconclusive.

Experiments:
[1] = qHTS assay to identify small molecule agonists of the estrogen receptor alpha (ER-alpha) signaling pathway in the presence of an antagonist - cell viability counter screen (AID 1259386);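 note: cells exposed to compounds for 22 h at 37 °C before the viability read; nearly all actives have a fitted effect of over 30% in size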; note: potency is the fitted concentration of half-maximal effect
Outline: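 The test measures whether compounds kill ER-alpha reporter cells (VM7Luc4E2) under antagonist co-treatment (ICI-182,780, 10.0nM). Fluorescence from CellTiter-Fluor is read after a 22hr exposure.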

[2] = molecular target: Progesterone receptor (Homo sapiens) (UniProt P06401); test: qHTS assay to identify small molecule antagonists of the progesterone receptor (PR) signaling pathway (AID 1346795; active = well fitted inhibition curve with a large enough effect in the signal ratio in the repeat runs, not every such curve was filed as active; the % refers to the signal ratio; note: potency is the fitted concentration of half-maximal effect)
Outline: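 Stimulus R5020 at 1 nM final; cells HEK293T PR-UAS-bla; medium with 2% charcoal-stripped FBS; compound exposure 16 hr at 37C, 5% CO2; detection by FRET beta-lactamase substrate, 2 hr, room temperature.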

[3] = qHTS assay to identify small molecule antagonists of the progesterone receptor (PR) signaling pathway - cell viability counter screen (AID 1346798); note: series mostly up to about 92 µM; nearly all actives have a fitted effect of over 50% in size
Outline: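 In the same plates used for the beta-lactamase readout, cell viability of compound- and R5020-treated PR-UAS-bla HEK293T cells (16 hr, 37C) was assessed by CellTiter-Glo luminescence.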

[4] = qHTS assay to identify small molecule agonists of the progesterone receptor (PR) signaling pathway - cell viability counter screen (AID 1346799; calls by dose curve; note: nearly all actives have a fitted effect of over 45% in size; note: potency is the fitted concentration of half-maximal effect)
Outline: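 Multiplexed viability read: CellTiter-Glo luminescence, 30 min RT, following LiveBLAzer FRET measurement on PR-UAS-bla HEK293T cells exposed to compounds 16 hr.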

[5] = qHTS assay to identify small molecule antagonists of the TGF-beta/Smad signaling pathway - cell viability counter screen (AID 1346824); note: nearly all actives have a fitted effect of over 50% in size
Outline: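 SBE-bla HEK 293T cells, incubated overnight, then compound plus 0.25 ng/mL TGF-beta1 (stock added) for 5 hr at 37 C. Viability was read in the same wells by CellTiter-Glo luminescence after 30 min at room temperature.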

[6] = qHTS assay to identify small molecule agonists of the TGF-beta/Smad signaling pathway - cell viability counter screen (AID 1346829); note: top concentration of the series differs between compounds; nearly all actives have a fitted effect of over 45% in size
Outline: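 Same-well cytotoxicity: CellTiter-Glo added after the 2 hr room-temperature beta-lactamase substrate step, luminescence measured 30 min later; cells had 5 hr of compound at 37 C.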

[7] = qHTS assay to identify small molecule agonists of the TGF-beta/Smad signaling pathway (AID 1346859; active = well fitted activation curve with a large enough effect in the signal ratio in the repeat runs, not every such curve was filed as active; the % refers to the signal ratio; note: series mostly up to about 77 µM)
Outline: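 Screening used HEK 293T SBE-bla cells at 4,000/well. Test agents: 5 hr, 37 C. Detection: FRET substrate, 2 hr RT, then excitation 405 nm with emissions at 460 and 530 nm.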

[8] = molecular target: Thyrotropin-releasing hormone receptor (Homo sapiens) (UniProt P34981); test: qHTS assay to identify small molecule antagonists of the thyrotropin-releasing hormone receptor (TRHR) signaling pathway (AID 1346877; active = well fitted inhibition curve with a large enough effect in the repeat runs, not every such curve was filed as active; note: series mostly up to about 51 µM)
Outline: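 Overnight-plated (18 h, 37 °C) HEK293 cells expressing TRHR were dye-loaded 2 h, treated with compound, then stimulated with TRH at 1 nM final. Fluorescence intensity was captured every second for 3 min.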

[9] = molecular target: Thyrotropin-releasing hormone receptor (Homo sapiens) (UniProt P34981); test: qHTS assay to identify small molecule agonists of the thyrotropin-releasing hormone receptor (TRHR) signaling pathway (AID 1346891; calls by dose curve; note: series mostly up to about 58 µM)
Outline: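 Readout was intracellular calcium fluorescence in TRHR-Hek293 cells. Cells were incubated 18 h, dye-loaded 2 h at 37 °C, and treated with compound in agonist mode.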

[10] = Human pregnane X receptor (PXR) small molecule agonists, qHTS cell viability counter screen (AID 1346977); note: nearly all actives have a fitted effect of over 50% in size; note: potency is the fitted concentration of half-maximal effect
Outline: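 In each well, the PXR reporter HepG2 line was checked for viability: CellTiter-Fluor reagent added 23hr post-dosing, fluorescence read after 1hr incubation at 37C.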

[11] = Caspase-3/7 induction in HepG2 cells by small molecules, qHTS assay (AID 1346978); note: nearly all actives have a fitted effect of over 15% in size; note: potency is the fitted concentration of half-maximal effect
Outline: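 Wild-type HepG2 cells, 2,000/well, settled 5 hr at 37 C and 5% CO2, then compound-treated for 17 hr; caspase-3/7 activity read by luminescent Caspase-Glo 3/7 after 30 min at room temperature.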

[12] = Caspase-3/7 induction in CHO-K1 cells by small molecules, qHTS cell viability counter screen (AID 1346979); note: nearly all actives have a fitted effect of over 35% in size; note: potency is the fitted concentration of half-maximal effect
Outline: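 Following a 5hr settling period, CHO-K1 cells at 1,500 per well received DMSO-dissolved compounds. Cell viability was quantified 16hr later by CellTiter-Fluor fluorescence, measured after 1hr with reagent at 37C.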

[13] = Caspase-3/7 induction in CHO-K1 cells by small molecules, qHTS assay (AID 1346980); note: nearly all actives have a fitted effect of over 15% in size; note: potency is the fitted concentration of half-maximal effect
Outline: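 Wild-type CHO-K1 cells exposed to compounds for 17hr at 37 C, 5% CO2. Caspase-3/7 activity then measured by Caspase-Glo 3/7 luminescence after 30min at room temperature.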

[14] = Caspase-3/7 induction in HepG2 cells by small molecules, qHTS cell viability counter screen (AID 1346981); note: nearly all actives have a fitted effect of over 30% in size; note: potency is the fitted concentration of half-maximal effect
Outline: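 Treatment of HepG2 cells with DMSO-delivered compounds ran 16 hr at 37 C following a 5-hr pre-incubation of 2,000 cells/well. CellTiter-Fluor fluorescence, read after 1 hr, served as the viability measure in a qHTS format.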

[15] = molecular target: Nuclear receptor subfamily 1 group I member 2 (Homo sapiens) (UniProt O75469); test: Human pregnane X receptor (PXR) small molecule agonists, qHTS assay (AID 1346982); note: nearly all actives have a fitted effect of over 35% in size; note: potency is the fitted concentration of half-maximal effect
Outline: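 Stable HepG2 line reporting PXR-mediated CYP3A4 expression via luciferase. Treatment: 24 hr with compounds in DMSO at 37 C. Detection: ONE-Glo luminescence.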

[16] = molecular target: Nuclear receptor subfamily 1 group I member 2 (Rattus norvegicus) (UniProt Q9R1A7); test: Rat pregnane X receptor (rPXR) activation by small molecules, qHTS assay (AID 1346983); conditions: rPXR luciferase reporter cells, One-Glo luminescence, 24 h; max activation: stronger effect = higher value; note: nearly all actives have a fitted effect of over 20% in size
Outline: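 Cell-based rPXR activation assay: rPXR cells, 2,000 per well, rested 5hr at 37 C, then exposed to compounds in DMSO for 24 hr at 37 C. Luciferase activity read by One-Glo luminescence after 30 min at room temperature.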

[17] = molecular target: Nuclear receptor subfamily 1 group I member 2 (Homo sapiens) (UniProt O75469); test: CYP3A4 induction through human pregnane X receptor (PXR) by small molecules, qHTS assay (AID 1346984); note: nearly all actives have a fitted effect of over 40% in size; note: potency is the fitted concentration of half-maximal effect
Outline: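 After 24 h at 37C with compound, DPX-2 cells (HepG2, co-transfected PXR response element and CYP3A4 promoter-luciferase) got 3uM final P450-Glo Luciferin-IPA for 3 h; One-Glo luminescence followed.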

[18] = molecular target: Nuclear receptor subfamily 1 group I member 2 (Homo sapiens) (UniProt O75469); test: Human pregnane X receptor (PXR) activation by small molecules, qHTS assay (AID 1346985); note: nearly all actives have a fitted effect of over 40% in size; note: potency is the fitted concentration of half-maximal effect
Outline: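 DPX-2 cells (HepG2 co-transfected with a PXR response element and a CYP3A4-promoter luciferase construct) were seeded at 2,000 per well, rested 5 hr at 37C, then exposed to DMSO-dissolved compounds for 24 hr. Activation was read as luciferase luminescence.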

[19] = molecular target: Cytochrome P450 2D6 (Homo sapiens) (UniProt P10635); test: Cytochrome P450 Family 2 Subfamily D Member 6 (CYP2D6) small molecule antagonists: luciferase reporter qHTS assay (AID 1671196); note: nearly all actives have a fitted effect of over 50% in size; note: potency is the fitted concentration of half-maximal effect
Outline: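 Chemicals tested for interference with CYP2D6 activity; proluciferin substrate, NADPH regeneration, 1 h at room temperature, luminescent detection.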

[20] = molecular target: Progesterone receptor (Homo sapiens) (UniProt P06401); test: qHTS assay to identify small molecule agonists of the progesterone receptor (PR) signaling pathway (AID 1346784; calls by dose curve; note: nearly all actives have a fitted effect of over 30% in size; note: potency is the fitted concentration of half-maximal effect)
Outline: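 Reporter assay, GripTite PR-UAS-bla HEK 293T cells: 16 hr exposure to DMSO-dissolved compounds at 37C, 5% CO2, in steroid-depleted (2% charcoal-stripped FBS) medium; beta-lactamase measured by FRET fluorescence.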

Chain of Nuclear receptor subfamily 1 group I member 2 (Homo sapiens) (O75469 whole entry, looked up): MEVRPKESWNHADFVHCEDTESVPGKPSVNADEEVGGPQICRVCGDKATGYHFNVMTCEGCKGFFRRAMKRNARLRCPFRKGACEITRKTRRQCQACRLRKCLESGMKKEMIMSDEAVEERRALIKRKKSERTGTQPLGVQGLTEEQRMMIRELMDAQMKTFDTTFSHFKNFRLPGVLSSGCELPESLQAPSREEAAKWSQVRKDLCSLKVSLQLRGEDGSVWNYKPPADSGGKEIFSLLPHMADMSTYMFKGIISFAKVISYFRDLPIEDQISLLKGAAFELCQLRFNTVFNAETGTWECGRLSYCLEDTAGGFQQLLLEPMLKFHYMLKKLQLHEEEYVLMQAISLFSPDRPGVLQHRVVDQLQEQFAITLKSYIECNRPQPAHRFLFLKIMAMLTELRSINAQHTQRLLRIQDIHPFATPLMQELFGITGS
Chain of Cytochrome P450 2D6 (Homo sapiens) (P10635 whole entry, looked up): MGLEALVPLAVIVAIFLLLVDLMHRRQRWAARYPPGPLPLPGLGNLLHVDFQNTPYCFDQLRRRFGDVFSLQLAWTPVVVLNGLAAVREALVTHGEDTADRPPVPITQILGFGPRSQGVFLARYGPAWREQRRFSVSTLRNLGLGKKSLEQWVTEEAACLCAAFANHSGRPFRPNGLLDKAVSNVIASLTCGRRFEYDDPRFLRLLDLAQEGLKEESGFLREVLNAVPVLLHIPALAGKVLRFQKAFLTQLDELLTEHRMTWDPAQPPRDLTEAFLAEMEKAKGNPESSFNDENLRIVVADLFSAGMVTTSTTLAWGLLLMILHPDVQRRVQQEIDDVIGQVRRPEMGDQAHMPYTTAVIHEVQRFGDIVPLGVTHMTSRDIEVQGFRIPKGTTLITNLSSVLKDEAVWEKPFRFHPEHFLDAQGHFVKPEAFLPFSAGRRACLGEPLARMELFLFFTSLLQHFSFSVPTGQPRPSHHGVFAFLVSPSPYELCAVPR
Chain of Thyrotropin-releasing hormone receptor (Homo sapiens) (P34981 whole entry, looked up): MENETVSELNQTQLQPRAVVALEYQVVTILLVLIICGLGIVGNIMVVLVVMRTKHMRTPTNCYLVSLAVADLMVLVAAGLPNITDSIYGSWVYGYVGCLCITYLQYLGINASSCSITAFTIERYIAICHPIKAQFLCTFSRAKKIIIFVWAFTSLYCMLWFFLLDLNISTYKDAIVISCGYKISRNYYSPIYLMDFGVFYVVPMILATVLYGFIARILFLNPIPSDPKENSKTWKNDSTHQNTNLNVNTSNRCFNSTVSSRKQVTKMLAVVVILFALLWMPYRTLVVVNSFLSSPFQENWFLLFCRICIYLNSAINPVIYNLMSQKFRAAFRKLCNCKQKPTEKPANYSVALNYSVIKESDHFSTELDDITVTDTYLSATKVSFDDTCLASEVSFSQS
Chain of Nuclear receptor subfamily 1 group I member 2 (Rattus norvegicus) (Q9R1A7 whole entry, looked up): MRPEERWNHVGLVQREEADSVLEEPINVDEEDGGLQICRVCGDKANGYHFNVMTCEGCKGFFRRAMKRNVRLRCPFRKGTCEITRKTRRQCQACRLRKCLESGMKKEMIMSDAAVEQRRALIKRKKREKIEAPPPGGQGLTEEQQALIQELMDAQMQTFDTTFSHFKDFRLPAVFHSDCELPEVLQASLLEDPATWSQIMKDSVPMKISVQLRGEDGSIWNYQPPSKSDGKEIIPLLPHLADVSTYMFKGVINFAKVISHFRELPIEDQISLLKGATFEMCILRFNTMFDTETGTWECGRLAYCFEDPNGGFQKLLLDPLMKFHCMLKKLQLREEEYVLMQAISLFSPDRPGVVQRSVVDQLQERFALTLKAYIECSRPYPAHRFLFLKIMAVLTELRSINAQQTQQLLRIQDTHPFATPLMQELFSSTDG
Chain of Progesterone receptor (Homo sapiens) (P06401 whole entry, looked up): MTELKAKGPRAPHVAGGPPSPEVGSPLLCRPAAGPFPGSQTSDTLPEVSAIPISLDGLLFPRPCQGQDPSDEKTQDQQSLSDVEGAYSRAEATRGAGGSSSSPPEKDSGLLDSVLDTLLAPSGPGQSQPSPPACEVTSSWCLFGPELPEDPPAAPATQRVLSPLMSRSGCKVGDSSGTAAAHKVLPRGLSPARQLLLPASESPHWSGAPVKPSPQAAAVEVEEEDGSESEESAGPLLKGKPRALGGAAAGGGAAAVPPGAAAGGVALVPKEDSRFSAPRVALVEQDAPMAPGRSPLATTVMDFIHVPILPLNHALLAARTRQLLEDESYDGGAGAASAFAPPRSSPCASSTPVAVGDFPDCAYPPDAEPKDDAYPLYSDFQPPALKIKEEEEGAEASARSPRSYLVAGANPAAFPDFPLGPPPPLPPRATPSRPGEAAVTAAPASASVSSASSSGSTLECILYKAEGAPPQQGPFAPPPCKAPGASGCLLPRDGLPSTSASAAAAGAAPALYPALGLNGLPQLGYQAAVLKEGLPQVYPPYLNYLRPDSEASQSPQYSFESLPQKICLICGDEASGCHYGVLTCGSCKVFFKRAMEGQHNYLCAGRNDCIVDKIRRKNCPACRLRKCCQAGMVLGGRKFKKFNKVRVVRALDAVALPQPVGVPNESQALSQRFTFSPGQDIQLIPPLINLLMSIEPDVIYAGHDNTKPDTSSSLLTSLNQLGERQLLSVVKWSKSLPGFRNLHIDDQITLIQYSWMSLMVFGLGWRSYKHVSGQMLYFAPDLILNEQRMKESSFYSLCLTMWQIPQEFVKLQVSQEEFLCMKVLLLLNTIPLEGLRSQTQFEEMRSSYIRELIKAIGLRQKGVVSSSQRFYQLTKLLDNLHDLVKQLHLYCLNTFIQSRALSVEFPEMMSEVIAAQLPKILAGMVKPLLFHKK

Row | Compound | Potency [1] | Potency [2] | Potency [3] | Potency [4] | Potency [5] | Potency [6] | outcome [7] | Potency [8] | Potency [9] | Potency [10] | Potency [11] | Potency [12] | Potency [13] | Potency [14] | Potency [15] | max activation [16] | Potency [17] | Potency [18] | Potency [19] | Potency [20]
1 | O=Cc1ccccc1C=O | inactive | inactive | inactive | inactive | inactive | inactive | inactive | inactive | inactive | 48.6 µM (active) and inactive | 48.6 µM (active) and inactive | 15.4 µM (active) and inactive | 21.7 µM (active) and inactive | 30.6 µM (active) and inactive | 19.3 µM (active) and inactive | 5.06% (inactive) | inactive | inactive | inactive | –
2 | NCCOCCO | inactive | inactive | inactive | inactive | inactive | inactive | inactive | inactive | inactive | inactive | inactive | inactive | inactive | inactive | inactive | – | – | – | inactive | –
3 | Cc1ccc(N)c([N+](=O)[O-])c1 | inactive | – | – | inactive | – | inactive | inactive | inactive | inactive | inactive | inactive | inactive | inactive | inactive | inactive | – | – | – | 39.4 µM (active) and inactive | inactive
4 | CC[C@]12CCCN3CCc4c(n(c5ccccc45)[C@@](O)(C(=O)OC)C1)[C@@H]32 | inactive | inactive | – | inactive | inactive | inactive | inactive | – | – | inactive | inactive | inactive | inactive | inactive | 30.6 µM (active) and 9.44 µM (active) | 1.48% (inactive) | 12.6 µM (active) | 14.1 µM (active) | 10 µM (active) and 8.71 µM (active) | inactive
5 | O=S1(=O)CCCO1 | inactive | inactive | – | inactive | inactive | inactive | inactive | – | – | inactive | inactive | inactive | inactive | inactive | inactive | – | – | – | inactive | inactive
6 | Cc1ccc(S(=O)(=O)NCl)cc1 | inactive | inactive | – | inactive | – | inactive | inactive | – | – | inactive | inactive | inactive | inactive | inactive | inactive | 4.18% (inactive) | inactive | inactive | inactive | inactive
7 | C=CCOC(=O)C(=C)C | inactive | inactive | – | inactive | – | inactive | inactive | inactive | inactive | inactive | inactive | inactive | inactive | inactive | inactive | – | – | – | inactive | inactive
8 | CC(C)=CCO | inactive | inactive | – | inactive | inactive | inactive | inactive | inactive | inactive | inactive | inactive | inactive | inactive | inactive | 62.6 µM (active) and inactive | – | – | – | inactive | inactive
9 | c1ccc2cc3ccccc3cc2c1 | inactive | inactive | inactive | inactive | inactive | inactive | inactive | – | – | inactive | inactive | inactive | inactive | inactive | 35.5 µM (active) and 21.7 µM (active) | – | – | – | inactive | –
10 | CCC(Cc1c(I)cc(I)c(N)c1I)C(=O)O (configuration not stated) | inactive | inactive | inactive | inactive | – | inactive | inactive | inactive | inactive | inactive | inactive | inactive | inactive | inactive | 52.8 µM (active) | -1.5% (inactive) | inactive | inactive | inactive | –
11 | CCOC(=O)C(C)Oc1ccc(Oc2cnc3cc(Cl)ccc3n2)cc1 (configuration not stated) | inactive | inactive | inactive | inactive | inactive | inactive | – | – | – | inactive | inactive | inactive | inactive | inactive | inactive | – | – | – | 32.5 µM (active) | –
12 | CCC(=O)O[C@H]1[C@H](O[C@@H]2[C@@H](C)[C@H](O[C@H]3C[C@@](C)(OC)[C@@H](O)[C@H](C)O3)[C@@H](C)C(=O)O[C@H](CC)[C@@](C)(O)[C@H](O)[C@@H](C)C(=O)[C@H](C)C[C@@]2(C)O)O[C@H](C)C[C@@H]1N(C)C | 32.2 µM (active) and inactive | inactive | – | 14.4 µM (active) and inactive | inactive | inactive | inactive | – | – | 36.1 µM (active) and inactive | inactive | inactive | inactive | inactive | 9.07 µM (active) and inactive | – | – | – | inactive | inactive
13 | COc1ccc(C(=O)c2ccccc2O)c(O)c1 | inactive | 27.2 µM (active) and 23.7 µM (active) | inactive | inactive | – | inactive | inactive | inactive | inactive | inactive | inactive | inactive | inactive | inactive | – | – | – | – | – | –
14 | CCCCCCC(C)O (configuration not stated) | inactive | inactive | – | inactive | inactive | inactive | inactive | inactive | inactive | inactive | inactive | inactive | inactive | inactive | inactive | – | – | – | inactive | inactive
15 | CC1(C)OC(=O)NC1=O | inactive | inactive | – | inactive | inactive | inactive | inactive | – | – | inactive | inactive | inactive | inactive | inactive | – | – | – | – | inactive | inactive
16 | CC(=O)O[C@]1(C(C)=O)CC[C@H]2[C@@H]3C=C(C)C4=CC(=O)CC[C@]4(C)[C@H]3CC[C@@]21C | inactive | inactive | – | – | inactive | inactive | – | – | – | inactive | inactive | 68.6 µM (active) | inactive | inactive | 27.3 µM (active) | – | inactive | inactive | inactive | 0.0039 µM (active)
